# Screens deposited in PubChem BioAssay by National Center for Advancing Translational Sciences (NCATS).
# In the library only some 3.8% were active in any assay of this set; here they are far more common.
# HT1080NT lethal: kills 2HG-producing HT-1080-NT fibrosarcoma cells | Potency, µM (highest dose often 46.1 µM), without a hit: at the highest dose activity, negative = less viability, actives largely listed as cytotoxic | HT-1080-NT fibrosarcoma viability, CellTiter-Glo ATP luminescence, 48 h | 360,000 compounds, 1.6% hits;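 further: NT is the 2HG producing partner of a matched IDH1 knockdown line; 0% = DMSO-treated cells and -100% = media-only wells without cells; nearly all actives have a fitted effect of over 55% in size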
#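 Viability of the 2HG-overproducing fibrosarcoma line after 48 hours of compound exposure at 37 degrees C was determined by luminescence with CellTiter-Glo, and concentration-effect curves were then fitted and categorized.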
# ATXN2 expr inh: reduces ATXN2 reporter expression in HEK-293 cells. HEK-293 ATXN2-luciferase reporter, luminescence, 24 h. Potency, µM (top dose mostly 57 µM), for inactives: at the highest dose activity change, negative = inhibition, actives largely listed as inhibitors. 360,000 compounds, 0.72% hits; further: on the % scale 0 is the no-effect control and ±100 the full control effect; nearly all actives have a fitted effect of over 55% in size
#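 qHTS (up to 57 uM final) was run with 24 h compound exposure of reporter cells at 37 °C. Each well was multiplexed: SteadyGlo luminescence measured ATXN2-luciferase expression after a fluorogenic Gly-Phe-AFC viability readout (25 uM final).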
# S2 tox: cell viability loss in ATXN counter-screen; S2 cells (HEK-293 line with an ATXN2-luciferase reporter) viability, CellTiter-Fluor protease fluorescence, 24 h; Potency, µM (series often up to 56.7 µM), usual class: cytotoxic; 400,000 compounds, 0.49% hits; AID 651635; further: nearly all actives have a fitted effect of over 40% in size
# HT1080 IDH1KD tx: HT-1080 IDH1 knockdown cell toxicity (counter line). HT-1080 IDH1 knockdown viability, ATP luminescence, 48 h. Potency, µM (highest dose often 46.1 µM), without a hit: top-dose activity, negative = toxicity, usual class: cytotoxic. 360,000 compounds, 2% hits;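 further: 0% = DMSO wells and -100% = cell-free medium wells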
#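 After a 2 h attachment period, IDH1KD HT-1080 cells took pin-transferred compound for 48 h at 37 °C; ATP-based luminescence after 10 min room-temperature reagent incubation reported viability.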
# HepG2 tox: kills HepG2 cells in TGF-b inhibitor counter-screen; HepG2 CAGA-GFP viability, ATP luminescence, 18 h; Potency, µM (top dose mostly 46.1 µM), for the others: at the highest dose activity change, negative = cytotoxicity, usual class: cytotoxic; 410,000 compounds, 0.76% hits; AID 588856
#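 CellTiter-Glo luminescence gave cytotoxicity after 18 hours at 37 degrees C. The cells were HepG2 CAGA-GFP in 1% FBS DMEM, stimulated with 500 pg/mL TGF-beta after compound addition. %Activity was normalised to no-cell wells (complete cell-killing) and DMSO (no toxicity), and curves were fitted and classified.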
# TGFb SMAD3 inh: blocks TGF-b signaling; 410,000 compounds, 1.2% hits; Potency, µM (top dose mostly 46.1 µM), without a hit: at the highest dose activity, negative = inhibition, usual class: inhibitors; HepG2 CAGA-GFP TGF-b/SMAD3 reporter, GFP fluorescence, 18 h; TGF-beta stimulated, 500 pg/mL final; further: on the % scale 0 is the no-effect control and ±100 the full control effect; nearly all actives have a fitted effect of over 65% in size
#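 Using HEPG2 CAGA-GFP reporter cells at 1000 cells/well, we pinned test compounds, stimulated with recombinant TGF-beta (500 pg/mL final) and measured total well GFP after 18 h.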
# Active calls of the source: *; i = inactive; ? = inconclusive; · = not tested or not shown; ! = repeats disagree. The call rests on the fitted dose curve; in most records, active means well fitted curve in the direction sought with a large enough effect; inconclusive means small, poorly fitted or top-dose-only effect, or another doubt; inactive means no such curve, though single readings can be large; an effect the other way counts as inactive or inconclusive. Potency means the concentration at half of the fitted maximal effect.
SMILES,HT1080NT lethal,ATXN2 expr inh,S2 tox,HT1080 IDH1KD tx,HepG2 tox,TGFb SMAD3 inh
Cc1ccc2nc(-c3ccccn3)[nH]c2c1,?,?,i,18.4µM*,-78.9%,-11.9%
CC1(C)CC[C@]2(C(=O)O)CC[C@]3(C)C(=CC[C@@H]4[C@@]5(C)CC[C@H](O[C@@H]6O[C@H](C(=O)O)[C@@H](O)[C@H](O[C@@H]7OC[C@H](O)[C@H](O)[C@H]7O)[C@H]6O)C(C)(C)[C@@H]5CC[C@]43C)[C@@H]2C1,18.4µM*,11.2µM*,11.2µM*,?,3.55µM*,3.16µM*
CCOc1ccc(OCc2ccc(C(=O)NN=Cc3ccc[nH]3)cc2)cc1,0.651µM*,?,?,?,-17.4%,-19.9%
COc1ccc(C#Cc2cccc(-c3nc(C(=O)NCc4ccc(Oc5ccccc5)cc4)cc4c3[C@@H](CCO)N(S(=O)C(C)(C)C)C4)c2)cc1OC (stereo partly drawn),20.6µM*,?,31.6µM*,?,15.8µM*,?
CN(C)CCCNC(=O)/C(=C\c1ccc(-c2cccc([N+](=O)[O-])c2)o1)NC(=O)c1ccccc1,?,-8.6%,i,?,-29.6%,?
Fc1ccc(-c2nc(-c3cccs3)[nH]c2-c2ccc(F)cc2)cc1,-4.4%,-4.4%,?,-17.2%,-38.9%,14.1µM*
OCCN1CCN(C2CCC(c3ccc(F)cc3)c3ccc(F)cc32)CC1 (stereo not drawn),18.4µM*,25.1µM*,?,23.1µM*,i,20µM*
OCCN1CCN(c2ncnc3c2c(-c2ccccc2)cn3-c2ccc(Br)cc2)CC1,16.4µM*,-29.7%,i,23.1µM*,-1.4%,1.4%
CC(C)(C)c1ccc(C(=O)N2CCNCC2)cc1,-3.5%,2.7%,i,-4.2%,-23.2%,-7.3%
C=CCN(CC=C)S(=O)(=O)c1ccc(NC(=S)NC(=O)C2CC2)cc1,?,-20.9%,i,?,-20.6%,17.8µM*
CCc1ccc(Nc2n[n+](-c3ccccc3)c(-c3ccc(N(CC)CC)cc3)s2)cc1,?,?,?,?,-62.0%,?
CCC(C)Nc1ccc(NC(C)CC)cc1 (stereo not drawn),3.66µM*,?,·,9.2µM*,12.6µM*!,11.2µM*!
Cc1[nH]n(-c2ccccc2)c(=O)c1/C=N/NC(=O)c1ccc(O)cc1O,?,·,?,23.1µM*,-18.6%,-3.0%
CCCCC[n+]1ccn(-c2nc3ccccc3nc2[N-]S(=O)(=O)c2ccc(C)cc2)c1,2.6%,0.9%,i,5.3%,-4.9%,3.5%
COc1ccc(-c2n(Cc3ccccc3)c3ccccc3[n+]2Cc2ccccc2)cc1,4.61µM*,?,i,5.8µM*,-45.2%,7.94µM*
COc1cc(-c2cc(C)c3c(OC)ccc(OC)c3n2)cc2c1OCCN(Cc1cn(C)nc1C)C2,·,·,i,·,·,·
CN(C)CCCN1C(=O)c2cccc3c([N+](=O)[O-])ccc(c23)C1=O,?,?,·,5.8µM*,-93.9%,?
CC(C)OP(=O)(CP(=O)(OC(C)C)OC(C)C)OC(C)C,·,3.2%,i,·,·,·
O=C(COc1ccc(Br)cc1CNCCc1ccccc1)NCc1ccccc1,20.6µM*,?,?,?,12.6µM*,?
CCOc1ccccc1CNC(=O)C1CCN(C(=O)N2CC(CC)Oc3ccc(C)cc32)CC1 (stereo not drawn),·,·,·,·,-39.5%,10µM*
COC(=O)C1=C(C)N(c2ccc(S(N)(=O)=O)cc2)C(=O)C1,11.8%,0.2%,i,8.5%,1.7%,3.8%
CCCC1=Nc2cc(C(=O)N3CCC(C(N)=O)CC3)ccc2Sc2ccccc21,-4.8%,-4.7%,i,-6.8%,-1.2%,18.6%
CCOC(=S)SCC(=O)N1CCc2cc(OC)c(OC)cc2C1C1C(=O)CC(C)(C)CC1=O (stereo not drawn),-7.5%,·,i,-6.8%,17.3%,-20.3%
Cc1cccc(C(=O)Nc2nnc(S(=O)(=O)N(C)c3ccccc3C)s2)c1,·,·,·,·,-36.8%,0.0%
COC(=O)c1cc(CNC(=O)c2cnsn2)cc(NC(=O)c2ccccc2OC)c1,·,·,i,·,·,·
SMILES,HT1080NT lethal,ATXN2 expr inh,S2 tox,HT1080 IDH1KD tx,HepG2 tox,TGFb SMAD3 inh
C/C(=N\NC(=O)Cc1ccc(Cl)cc1)c1ccccc1O,?,?,?,5.17µM*,-38.8%,?
Cc1[nH]c(C=C2C(=O)Nc3ccccc32)c(C)c1CCC(=O)O,·,1.09µM*,·,·,·,·
CSc1ccccc1NC(=O)CCS(=O)(=O)c1nc(-c2ccc3c(c2)OCO3)cc(C(F)(F)F)n1,·,·,·,·,-83.4%,15.8µM*
Cc1ccc2c(c1)/C(=N/OS(=O)(=O)c1ccccc1)CCS2,1.5%,3.0%,i,4.6%,3.2%,?
CCc1cccc(NC(=O)CC(c2ccc(OC)cc2)N2Cc3ccccc3C2=O)c1 (stereo not drawn),·,·,·,·,-13.8%,3.0%
Clc1cccc(Cl)c1/C=N/Nc1c(Cl)cncc1Cl,2.31µM*,-26.5%,i,5.17µM*,-1.0%,-6.6%
CN(C)c1ccc(/C=C2\C=Cc3ccccc32)cc1[N+](=O)[O-],·,·,·,·,-18.3%,-5.4%
Cc1cc(Nc2cccc([N+](=O)[O-])c2)c2ccccc2n1,-23.7%,-12.1%,i,?,-20.1%,-15.3%
CCCC1=Nc2cc(C(=O)N3CCC(C(=O)OCC)CC3)ccc2Sc2ccccc21,?,-0.2%,i,-11.9%,-9.0%,12.6µM*!
C=CCn1c(COc2ccccc2)nnc1SC(C)C(=O)N/N=C/c1cc(Cl)ccc1O (stereo not drawn),?,14.1µM*,i,?,-13.7%,-1.2%
Cc1cc(SCC(=O)c2ccc(O)c(O)c2)n2nc(C)c(-c3ccccc3)c2n1,8.2µM*,?,?,9.2µM*,-28.1%,17.8µM*
